For 88 compounds, activation results are on record in PubChem BioAssay AID2797 (The Scripps Research Institute Molecular Screening Center, 2010).

Among all 320,000 compounds or so, about 820 (0.26%) were called active. For the sample, actives were picked, then their nearest neighbours and some compounds at random. Values without a mark were called inactive.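 The calls were made as follows: active = activation above the mean activation of all tested compounds plus 3 SD, per screening run (cut at about 20% in these data); inactive = the rest.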

Vasopressin V1a receptor (Homo sapiens), sequence (P37288 whole entry, looked up): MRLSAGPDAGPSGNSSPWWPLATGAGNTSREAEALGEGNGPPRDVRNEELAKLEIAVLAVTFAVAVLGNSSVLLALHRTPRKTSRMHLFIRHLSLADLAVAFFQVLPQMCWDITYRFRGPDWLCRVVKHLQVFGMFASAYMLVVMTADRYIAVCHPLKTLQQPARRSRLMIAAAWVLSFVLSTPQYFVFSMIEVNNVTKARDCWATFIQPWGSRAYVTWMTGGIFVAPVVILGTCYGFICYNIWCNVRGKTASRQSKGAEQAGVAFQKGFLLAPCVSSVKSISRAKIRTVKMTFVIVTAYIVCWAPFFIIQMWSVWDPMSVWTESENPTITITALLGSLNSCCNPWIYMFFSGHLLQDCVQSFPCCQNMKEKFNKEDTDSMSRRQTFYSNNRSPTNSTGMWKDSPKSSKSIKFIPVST

The experiment addresses Vasopressin V1a receptor (Homo sapiens) (UniProt P37288). The experiment in a line: agonists of human V1a receptor, primary screen, counter-screen for OXTR agonist project, fluorescence, CHO-V1R cells (AID 2797).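 Also: signal is peak over basal fluorescence ratio across a 100 second FLIPR read.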 As to conditions: Fluo-8 calcium fluorescence, agonist mode, at 3 µM, active compounds read high, 0% DMSO, 100% 3 nM vasopressin. A general note: The purpose of a counterscreen is to sort out artefacts and off-target activity.
For the compound `CCOC(=O)N1CCN(CCC(=O)Nc2ccccc2)CC1`, the activation is 0.3%. To `COCCN(C(=O)CC1CCCCC1)c1c(N)n(CC(C)C)c(=O)[nH]c1=O` belongs -0.63%; to `CCc1ccc(NC(=O)Cn2nnc(C(=O)NCc3ccc(OC)cc3)c2N)cc1`, 0.71%. To `CCCCC(=O)NNC(=S)NC(=O)C(c1ccccc1)c1ccccc1` belongs 73.7% (active); to `COc1ccc(C(=O)NC(=S)NC2CCCCC2)cc1`, -0.74%; to `CN(C(=O)COC(=O)c1ccc(Br)o1)c1c(N)n(Cc2ccccc2)c(=O)[nH]c1=O`, -0.45%.

Take `Fc1cccc(Cl)c1COc1ccc(-c2nnco2)cc1`: the activation was 25.1% (active).

As to `Cc1cccc(NC(=S)NCCc2ccc(Cl)cc2)c1C`, the activation was 0.32%. The result for `Cc1cc2nc3c(=O)n(Cc4ccccc4)c(=O)[nH]c3nc2cc1N` reads 73.4% (active); that for `Cc1nc(-c2ccc(Cl)cc2)sc1C1(C)CC(c2ccccc2F)=NO1` (stereo not drawn), 0.6%. The result for `Cn1nccc1NC(=O)CC(CC(=O)O)c1ccccc1` (stereo not drawn) reads -0.62%. To `COc1ccc(Cc2nnc(SCC(=O)N(c3ccccc3)C(C)C)n(N)c2=O)cc1` belongs -1.17%.

`CC(C)CC1(C)NC(=O)N(CC(=O)Nc2ccc3c(c2)OCCO3)C1=O` (stereo not drawn): the activation was 1.53%. The result for `O=C(COc1ccc(Cl)cc1)NC(=S)Nc1ccccc1N1CCOCC1` reads 3.48%; that for `Cc1onc(-c2ccccc2)c1C(=O)NNC(=S)NC(=O)c1ccc(F)cc1`, 21.1% (active). To `O=C(Nc1ccc(Cl)cc1)Nc1ccc(Oc2cccnc2)nc1` belongs 15.2%. Regarding `Cc1ccc(CNC(=O)c2cccc3c2C(=O)c2ccc(N4CCC(C)CC4)cc2S3(=O)=O)cc1`, the activation was 49.5% (active). Take `COc1ccc(CCC(=O)c2ccc(OC)cc2)cc1`: the activation is -0.9%. To `C[C@H](NC(=O)c1nc[nH]c1C(=O)NCC(=O)OC(C)(C)C)c1ccccc1` belongs -0.3%. Consider `COc1ccc(OCCNC(=O)c2cc(C3CC3)nc3c2cnn3C(C)C)cc1`, for which the activation was -0.36%. To `Cc1noc(C)c1NC(=O)Nc1cccc2c1O[C@H](CN(C)C(=O)Nc1ccccc1)[C@@H](C)CN([C@H](C)CO)C2=O` belongs 0.98%; to `O=C(Cc1ccc(Cl)cc1)NC(=S)Nc1ccccc1O`, 47.5% (active).

On to `Cc1ccccc1N/C(SCc1ccc(Cl)cc1)=C(/C#N)C(N)=O`, for which the activation was -0.5%. The result for `CN(C)/C=C1/Nc2ccccc2C1=O` reads 1.1%. To `COC(=O)c1sc(-c2ccc(C(C)(C)C)cc2)cc1NC(=O)/C=C/C(=O)O` belongs 28.5% (active); to `CC1CCCC(NC(=O)c2cc(S(=O)(=O)N3CCCCC3)ccc2Cl)C1C` (stereo not drawn), -0.2%. The result for `NC(=O)c1cc(-c2cccnc2)nc2ccc(Br)cc12` reads -0.49%; that for `CC(C)c1cc(NCc2ccccn2)n2c(nc3ccccc32)c1C#N`, -0.18%.

As for `CCOC(=O)C1=C(NC(=S)NC(=O)c2ccccc2)c2ccccc2CC1(C)C`, the activation was 29.8% (active). `CCOc1ccc2[nH]c3nc(SCC(=O)NC4CCCC4)nnc3c2c1`: the activation is 1.39%.

With `COc1ccc(C(=O)NC(=S)NNC(=O)c2c(-c3ccccc3)noc2C)cc1`, the activation is 70.5% (active). To `CCCCN(C(=O)c1nn(C)c(=O)c2ccccc12)c1c(N)n(CCC)c(=O)[nH]c1=O` belongs 0.08%; to `C=CCN(C(=O)Nc1ccc2oc(C)nc2c1)c1ccccc1`, 0.19%; to `CCC(C(=O)Nc1ccc2c(c1)OCCO2)c1ccccc1` (stereo not drawn), 1.12%. For the compound `CC(C)=CCCC(C)CN1CCC(n2nccc2NC(=O)c2ccccc2)CC1` (stereo not drawn), the activation was 0.01%. The result for `CC1(C)S[C@@H]2[C@H](NC(=O)COc3ccccc3)C(=O)N2C1C(=O)OCc1ccccc1` (stereo partly drawn) reads 1.45%; that for `CCN(CC)c1ccc(C(=O)Nn2c(C)nc3ccccc3c2=O)cc1`, 6.78%; that for `COc1ccc(N2C(=O)c3cccc4cccc(c34)C2=O)nn1`, -0.33%. The result for `CCN(CC)c1ccc2oc(=O)c(C)nc2c1` reads 24.3% (active); that for `CCOC(=O)N1CCN(C(=O)CSc2nc(=O)n3cccc(C)c3n2)CC1`, -0.26%; that for `CN(c1ccccc1)c1ccc(/C=c2\s/c(=C(/C#N)C(=O)C(C)(C)C)n(Cc3ccco3)c2=O)cc1`, 28% (active). The result for `CC1CN(C(=O)c2ccccc2NS(=O)(=O)c2cccc([N+](=O)[O-])c2)CC(C)O1` (stereo not drawn) reads 1.41%; that for `CCOc1ccc(C(=O)Nc2ccc(S(=O)(=O)NCC3CCCO3)cc2)cc1OCC` (stereo not drawn), 1.35%. As for `COc1ccccc1NC(=O)Nc1nc(CC(=O)Nc2ccccc2F)cs1`, the activation is -0.76%. For the compound `COc1ccc2c(c1)C(=O)Nc1cc(Cl)ccc1N2`, the activation was 3.78%. With `O=C(CSc1ncnc2sccc12)N1CCN(C(=O)c2cccs2)CC1`, the activation was 1.53%.

On to `COC(=O)C1=C(C(=O)OC)C(c2cc([N+](=O)[O-])ccc2O)c2sc(=O)[nH]c2S1` (stereo not drawn), for which the activation was 0.68%. As for `CCOC(=O)CC1C(=O)NCCN1c1nc2c(C)cccn2c(=O)c1/C=C1\SC(=S)N(C(C)CC)C1=O` (stereo not drawn), the activation was 34% (active). As to `O=C(Nc1ccc2c(c1)OCCO2)c1cnccn1`, the activation was -0.23%.

Turning to `CCOc1ccc(C2NC(=S)NC3=C2CCc2ccccc23)cc1` (stereo not drawn), the activation is 0.4%. To `COc1ccccc1NC(=O)/C=C/C(N)=O` belongs 0.73%; to `O=C1CCCN2N=C(SCC(=O)Nc3ccc(Br)cc3)SC2=N1`, 8.83%. To `CCOc1ccc(C2=CC(c3ccccc3)n3ncnc3N2)cc1` (stereo not drawn) belongs 0.49%. The result for `O=C(O)/C=C/c1ccc(OCCCF)cc1` reads 0.21%; that for `O=C(c1ccccc1)c1ccc(OCC(O)CN2CCCC2)cc1` (stereo not drawn), 22.4% (active). As to `COc1ccc(S(=O)(=O)N2CCOCC2)c(C)c1C`, the activation is 0.14%.

Regarding `O=C1C=CN2CCCC2CC1` (stereo not drawn), the activation is 0.74%. To `Cc1ccc(C(=O)NNC(=O)C(C)Oc2ccc3ccccc3c2)o1` (stereo not drawn) belongs 0.2%; to `Cc1c(Br)cc(C(=O)N2CCCCCC2)c(C)c1C`, -1.61%. Consider `CC1CCN(CCC(=O)Nc2ccccc2)CC1`, for which the activation is 0.38%. As for `CCOC(=O)N/N=C1\CC(C)S(=O)(=O)c2ccc(Cl)cc21` (stereo not drawn), the activation is -1.51%. Regarding `Fc1ccc(NC(=S)N2CCc3[nH]c4ccccc4c3C2)cc1`, the activation was 4.06%. Turning to `CCOC(=O)Cn1c(=O)oc2cc(S(=O)(=O)N(C)Cc3ccco3)ccc21`, the activation was 1.45%. The result for `COc1cc(OC)cc(C(=O)N[C@H](C(=O)OCC(=O)NC(C)c2ccccc2)C(C)C)c1` (stereo partly drawn) reads 68.5% (active).

As to `CCC(C(=O)OCC(=O)Nc1ccc(C(=O)Nc2ccc(OC)cc2)cc1)c1ccccc1` (stereo not drawn), the activation was 6.96%. To `CCCC(C)C(=O)Nc1ccc(NC(C)=O)cc1` (stereo not drawn) belongs 1.31%; to `CCCN(CC1COc2ccccc2O1)C(=S)Nc1ccc(C)cc1` (stereo not drawn), -0.74%. The result for `CCO[C@H]1OC(C(=O)N2CCCCCCC2)=C[C@@H](c2ccc(C(F)(F)F)cc2)[C@@H]1CCCO` reads -0.98%; that for `CC(Oc1ccc2ccccc2c1)C(=O)NNC(=S)NC(=O)c1ccco1` (stereo not drawn), 23% (active); that for `Cc1ccc(CN2CCN(c3ccccc3Cl)CC2)o1`, -0.73%. The result for `CC(C)c1nc(SCC(=O)Nc2cccc(C(=O)O)c2)c2c3c(sc2n1)CCCC3` reads 6.28%; that for `Cc1cc2c(=O)n(CC(=O)NCC(=O)Nc3ccc(C(C)C)cc3)cnc2s1`, 0.52%; that for `Cc1ccc(S(=O)(=O)NC2CCCCCC2)cc1C(N)=O`, 3.64%. As to `O=C(CN1CCCCCC1)Nc1ccc(S(=O)(=O)N2CCCCC2)cc1`, the activation is 0.94%. To `CCc1c(O)cc2n(c1=O)-c1ccccc1C2(C)C` belongs 1.27%; to `CC1CCc2[nH]c3ccc(C(=O)N(C)CC(=O)Nc4cccc(F)c4)cc3c2C1` (stereo not drawn), 0.41%; to `CCNC(=O)CC1C(=O)N(c2ccc(OC)cc2)C(=S)N1CCc1ccncc1` (stereo not drawn), -0.58%. To `CCCCc1nc2cc(C(=O)NCCc3cnn(C)c3)ccc2o1` belongs 1.32%. The result for `CCOc1ccc(Cn2nnc(C(=O)Nc3ccc(OC)cc3OC)c2N)cc1` reads 12.4%; that for `CN(C)c1ccc(/C=C2\NC(=S)N(Cc3ccccc3)C2=O)cc1`, 70.8% (active). With `CCN(CC)C(=O)N(CC)Cc1ccccc1`, the activation is 0.23%. In the case of `CCOc1ccc(NC(=O)CSc2nncn2C)cc1`, the activation was 0.81%.

As for `Cc1onc(-c2ccccc2)c1C(=O)Nc1ccccc1C#N`, the activation was -1.51%. The result for `O=C(CN1C(=O)CCC1=O)Nc1ccc(S(=O)(=O)N2CCOCC2)cc1` reads 0.29%; that for `COc1ccc(N(C(=O)c2ccc(C)cc2)S(=O)(=O)c2cccs2)cc1`, 0.59%; that for `CCOC(=O)Cc1c(C)nc2c(C#N)c(C)nn2c1C`, -0.1%. The result for `O=C(NCC(=O)N1CCC2(CC1)NCCc1[nH]cnc12)c1ccc(Br)cc1` reads -0.07%. The result for `COc1ccc(C(=O)Nc2cc(C)ccc2NC(=O)COc2ccccc2)cc1` reads 0.75%.
